# Data as given in PubChem BioAssay (Tox21).
# Values without a mark were called inactive. Inconclusive results are not listed. A call without a number means that no potency is given here. Calls of active or inactive are those of the source. Unless noted, calls come from the whole dose curve; as a rule, active = well fitted curve in the direction sought with a large enough effect in the repeat runs; inconclusive = weak or mixed curves; inactive = no such curve, though single readings can be large; an effect the other way counts as inactive or inconclusive.
# Legend:
# [1] = qHTS assay to identify small molecule agonists of H2AX (AID 1224845; active = well fitted activation curve with a large enough effect in the signal ratio in the repeat runs, not every such curve was filed as active; the % refers to the signal ratio)
# Outline: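 Phospho-H2AX Ser139 measured by HTRF (ex 320 nm; em 665 and 620 nm) after 24 hr antibody incubation. Compounds, 15 concentrations, 0.76% DMSO, were applied to CHO-K1 cells for 3hr at 37C before lysis.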
# [2] = qHTS assay to identify small molecule agonists of the hypoxia (HIF-1) signaling pathway (AID 1224846; active = well fitted activation curve with a large enough effect in the signal ratio in the repeat runs, not every such curve was filed as active; the % refers to the signal ratio)
# Outline: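 Hypoxia-pathway activation was scored as increased beta-lactamase from an HRE-controlled reporter in ME-180 cells; plated at 2,000 cells per well with 0.5% dialyzed FBS, they were exposed 17 hrs to compounds and then given CCF4-AM.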
# [3] = qHTS assay to identify small molecule agonists of H2AX - cell viability counter screen (AID 1224847; calls by dose curve;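 note: wild-type CHO-K1 cells; top concentration of the series differs between compounds; nearly all actives have a fitted effect of over 30% in size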)
# Outline: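 For this counter screen, overnight-attached CHO-K1 cells received test compounds (15 concentrations, 0.76% DMSO final); 3 hr later at 37C, CellTiter-Glo reagent was added and luminescence recorded after 30 min at room temperature.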
# [4] = qHTS RealTime-Glo MT Cell Viability Assay in HepG2 cells - 24 hour (AID 1224867); note: nearly all actives have a fitted effect of over 50% in size
# Outline: (§1)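 Tox21 10K library screened in qHTS format on HepG2 cells carrying RealTime-Glo reagents. Compounds were added after a 5 h preincubation, and the luminescent signal from continuous culture was measured repeatedly during 40 h treatment.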
# [5] = qHTS RealTime-Glo MT Cell Viability Assay in HEK293 cells - 32 hour (AID 1224868); note: top concentration of the series differs between compounds; nearly all actives have a fitted effect of over 50% in size
# Outline: (§2)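 Luminescence generated by NanoLuc from substrate produced by living HEK293 cells served as the viability signal. Each value reflects the reading at its stated time point during continuous 40 h compound exposure at 37 C.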
# [6] = A CellTox Green Cytotoxicity Assay to monitor cytotoxicity in HEK293 cells - 0 hour (AID 1224869); note: nearly all actives have a fitted effect of over 50% in size
# Outline: (§3)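 Seeding of HEK293 cells together with cytotoxicity dye preceded a 5 h incubation at 37 C/5% CO2. Test compounds in DMSO were then added and fluorescence monitored across 40 h.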
# [7] = qHTS RealTime-Glo MT Cell Viability Assay in HepG2 cells - 40 hour (AID 1224870); note: nearly all actives have a fitted effect of over 50% in size
# Outline: (§4)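 Real-time viability: cells seeded at 600 per well together with NanoLuc and cell-permeant prosubstrate, compounds added after 5 h incubation. Luminescence tracked at 0, 8, 16, 24, 32 and 40 h of exposure.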
# [8] = A CellTox Green Cytotoxicity Assay to monitor cytotoxicity in HEK293 cells - 40 hour (AID 1224871); note: nearly all actives have a fitted effect of over 45% in size; note: potency is the fitted concentration of half-maximal effect
# Outline: as §3
# [9] = qHTS RealTime-Glo MT Cell Viability Assay in HEK293 cells - 16 hour (AID 1224872)
# Outline: as §2
# [10] = qHTS RealTime-Glo MT Cell Viability Assay in HepG2 cells - 8 hour (AID 1224873); note: nearly all actives have a fitted effect of over 55% in size
# Outline: as §4
# [11] = A CellTox Green Cytotoxicity Assay to monitor cytotoxicity in HEK293 cells - 24 hour (AID 1224875); note: nearly all actives have a fitted effect of over 45% in size; note: potency is the fitted concentration of half-maximal effect
# Outline: as §3
# [12] = A CellTox Green Cytotoxicity Assay to monitor cytotoxicity in HepG2 cells - 16 hour (AID 1224876); note: nearly all actives have a fitted effect of over 45% in size; note: potency is the fitted concentration of half-maximal effect
# Outline: (§5)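 Nonlytic assay: viable cells exclude the dye, so fluorescence scales with cell death. HepG2 at 600 cells/well, compounds added after 5 h, signal read across 40 h.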
# [13] = qHTS RealTime-Glo MT Cell Viability Assay in HepG2 cells - 32 hour (AID 1224877); note: nearly all actives have a fitted effect of over 55% in size
# Outline: as §1
# [14] = A CellTox Green Cytotoxicity Assay to monitor cytotoxicity in HepG2 cells - 24 hour (AID 1224878); note: nearly all actives have a fitted effect of over 45% in size
# Outline: as §5
# [15] = A CellTox Green Cytotoxicity Assay to monitor cytotoxicity in HepG2 cells - 40 hour (AID 1224879); note: nearly all actives have a fitted effect of over 40% in size; note: potency is the fitted concentration of half-maximal effect
# Outline: as §5
# [16] = qHTS RealTime-Glo MT Cell Viability Assay in HEK293 cells - 0 hour (AID 1224880)
# Outline: (§6)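 Tox21 screen in HEK293 using RealTime-Glo MT chemistry, with cells and reagent co-dispensed. Luminescence proportional to viable cell number was captured at intervals during 40 h compound exposure at 37 C.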
# [17] = qHTS RealTime-Glo MT Cell Viability Assay in HEK293 cells - 40 hour (AID 1224874); settings: RealTime-Glo luminescence; max response: active compounds read low; note: nearly all actives have a fitted effect of over 50% in size; note: potency is the fitted concentration of half-maximal effect
# Outline: as §6
# [18] = A CellTox Green Cytotoxicity Assay to monitor cytotoxicity in HEK293 cells - 32 hour (AID 1224881); note: nearly all actives have a fitted effect of over 40% in size; note: potency is the fitted concentration of half-maximal effect
# Outline: as §3
# [19] = qHTS assay to identify small molecule antagonists of the estrogen related receptor (ERR) signaling pathway from Tox21 library (AID 1224848); note: nearly all actives have a fitted effect of over 50% in size
# Outline: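 Antagonist-mode screen of the Tox21 10K library in an NTP-provided ERR reporter cell line; 18 h compound exposure at 37 C, luminescence measured with ONE-Glo.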
# [20] = qHTS assay to identify small molecule agonists of the estrogen related receptor (ERR) signaling pathway from Tox21 library (AID 1224849; calls by dose curve; note: nearly all actives have a fitted effect of over 15% in size); settings: ERR reporter cell line, ONE-Glo luciferase, 18 h; at 92.4 µM (top of the series)
# Outline: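 Six hours post-seeding at 37 C/5% CO2, ERR cells receive DMSO-solubilised compounds; after 18 h at 37 C, ONE-Glo reagent is applied and luminescence recorded.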
compound,measurement,setting,value
CCCBr,Potency,[1],inactive
same,outcome,[2],inactive
same,Potency,[3],inactive
same,Potency,[4],inactive
same,Potency,[5],inactive
same,Potency,[6],inactive
same,Potency,[7],inactive
same,Potency,[8],inactive
same,Potency,[9],inactive
same,Potency,[10],inactive
same,Potency,[11],inactive
same,Potency,[12],inactive
same,Potency,[13],inactive
same,Potency,[14],inactive
same,Potency,[15],inactive
same,outcome,[16],inactive
CCOP(=S)(OCC)SCSc1cc(Cl)ccc1Cl,Potency,[1],inactive
same,outcome,[2],inactive
same,Potency,[3],inactive
same,Potency,[4],inactive
same,Potency,[5],inactive
same,Potency,[6],inactive
same,Potency,[7],inactive
same,Potency,[8],inactive
same,Potency,[9],inactive
same,Potency,[10],inactive
same,max response,[17],0.23%
same,Potency,[12],inactive
same,Potency,[13],inactive
same,Potency,[14],inactive
same,Potency,[15],inactive
same,outcome,[16],inactive
same,Potency,[18],inactive
CCCCCCCCCCCCN=C(N)N,activation (H2AX phosphorylation),[1],-1.39% [at 5.45 µM]
same,activation,[2],0.622% [at 2.67 µM]
same,"activity change, negative = cytotoxicity",[3],-0.757% [at 5.43 µM]
same,"activity change, negative = cytotoxicity",[4],-4.51% [at 2.72 µM]
same,"activity change, negative = cytotoxic",[7],1.81% [at 2.72 µM]
same,cytotoxicity increase,[8],10.9% [at 2.72 µM]
same,Potency,[17],1.07 µM (active)
same,activity change,[11],"11.7% [at 2.72 µM, active compounds read high]"
same,cytotoxicity increase,[12],-5.75% [at 2.72 µM]
same,"activity change, negative = cytotoxic",[13],-5.5% [at 2.72 µM]
same,cytotoxicity,[14],-6.79% [at 2.72 µM]
same,cytotoxicity increase,[15],-4.41% [at 2.72 µM]
same,"activity change, negative = cytotoxicity",[16],2.39% [at 2.72 µM]
same,cytotoxicity increase,[18],11.7% [at 2.72 µM]
O=CC=O,Potency,[1],inactive
same,outcome,[2],inactive
same,Potency,[5],inactive
same,Potency,[7],inactive
same,Potency,[8],inactive
same,Potency,[9],inactive
same,Potency,[10],inactive
same,max response,[17],2.31%
same,Potency,[11],inactive
same,Potency,[12],inactive
same,Potency,[13],inactive
same,Potency,[14],inactive
same,Potency,[15],inactive
same,outcome,[16],inactive
same,Potency,[18],inactive
O=C(Cl)OCCOCCOC(=O)Cl,Potency,[1],inactive
same,outcome,[2],inactive
same,Potency,[19],inactive
same,"activity change, positive = activation",[20],1.12%
same,Potency,[4],inactive
same,Potency,[6],inactive
same,Potency,[7],inactive
same,Potency,[8],inactive
same,Potency,[9],inactive
same,Potency,[10],inactive
same,max response,[17],3.34%
same,Potency,[11],inactive
same,Potency,[12],inactive
same,Potency,[13],inactive
same,Potency,[14],inactive
same,Potency,[15],inactive
same,outcome,[16],inactive
CCSCc1ccccc1OC(=O)NC,Potency,[1],inactive
same,outcome,[2],inactive
same,Potency,[4],inactive
same,Potency,[5],inactive
same,Potency,[7],inactive
same,Potency,[8],inactive
same,Potency,[9],inactive
same,Potency,[10],inactive
same,max response,[17],-1.43%
same,Potency,[12],inactive
same,Potency,[13],inactive
same,Potency,[14],inactive
same,Potency,[15],inactive
same,outcome,[16],inactive
same,Potency,[18],inactive
CCCCC(CC)COC(=O)c1c(Br)c(Br)c(Br)c(Br)c1C(=O)OCC(CC)CCCC (stereo not given),Potency,[1],inactive
same,outcome,[2],inactive
same,Potency,[4],inactive
same,Potency,[5],inactive
same,Potency,[7],inactive
same,Potency,[8],inactive
same,Potency,[9],inactive
same,Potency,[10],inactive
same,max response,[17],-1.1%
same,Potency,[11],inactive
same,Potency,[12],inactive
same,Potency,[13],inactive
same,Potency,[15],inactive
same,outcome,[16],inactive
same,Potency,[18],inactive
CC(=O)OC(c1ccccc1)C(Cl)(Cl)Cl (stereo not given),Potency,[1],inactive
same,outcome,[2],inactive
same,Potency,[4],inactive
same,Potency,[5],inactive
same,Potency,[6],inactive
same,Potency,[7],inactive
same,Potency,[8],19.5 µM (active)
same,Potency,[9],inactive
same,Potency,[10],inactive
same,max response,[17],-15.9%
same,Potency,[11],19.5 µM (active)
same,Potency,[12],21.9 µM (active)
same,Potency,[13],inactive
same,Potency,[15],21.9 µM (active)
same,outcome,[16],inactive
same,Potency,[18],19.5 µM (active)
